Measurements taken from PubChem BioAssay.
Calls of active or inactive are those of the source.

Experiments:
[1] = tested on: Plasmodium falciparum Sir2 (PF13_0152, Sir2A); assay: pfSir2 binders on small-molecule microarrays, primary screen, biochemical, small-molecule microarray, 635 nm fluorescence (AID 1098); conditions: small-molecule microarray binding, fluorescence 635 nm; higher = more signal;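 further: score merges spot fluorescence intensity with its signal-to-noise ratio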
[2] = small-molecule microarray binders of probe aDKK1, primary screen, biochemical, biotinylated probe, 635/667 nm fluorescence (AID 1099); conditions: higher = more signal;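 further: score merges 667nm spot fluorescence with signal to noise across triplicate slides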
[3] = small-molecule microarray binders of probe aCHRDL2, primary screen, biochemical, biotinylated probe, 635/667 nm fluorescence (AID 1100); conditions: higher = more signal
[4] = splicing luciferase reporter signal modulators, primary screen, spliceosome inhibition project, cell-based, HEK293, splice +/- reporter (AID 1101); conditions: luminescence, 24 h, higher = more signal, called active from +8 up or from −8 down;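 further: HEK293 cells carrying a splicing-competent luciferase reporter gene; test concentration not given here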
[5] = biological target: Fibroblast growth factor 10 (Homo sapiens) (UniProt O15520); assay: FGF10 binders on small-molecule microarrays, primary screen, biochemical, small-molecule microarray, 635 nm fluorescence (AID 1102); conditions: FGF10 binding, fluorescence 635 nm, higher = more signal
Chain of Fibroblast growth factor 10 (Homo sapiens) (O15520 whole entry, looked up): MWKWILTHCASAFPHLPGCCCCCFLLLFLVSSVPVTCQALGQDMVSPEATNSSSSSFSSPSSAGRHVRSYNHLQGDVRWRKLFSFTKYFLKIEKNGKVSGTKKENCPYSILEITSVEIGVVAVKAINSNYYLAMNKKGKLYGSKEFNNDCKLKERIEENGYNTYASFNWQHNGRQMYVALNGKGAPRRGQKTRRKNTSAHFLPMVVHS

[6] = tested on: glycogen synthase kinase-3 (GSK3A per assay name; protocol says GSK3B); assay: GSK3 binders on small-molecule microarrays, primary screen, biochemical, small-molecule microarray, 635 nm fluorescence, GSK3A (AID 1103); conditions: small-molecule microarray binding, fluorescence 635 nm; higher = more signal; further: the record names both GSK3A and GSK3B
[7] = biological target: Epidermal growth factor receptor (Homo sapiens) (UniProt P00533); assay: EGFR binders on small-molecule microarrays, primary screen, biochemical, small-molecule microarray, 635 nm fluorescence (AID 1104); conditions: EGFR binding, higher = more signal;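 further: score merges 667 nm emission intensity with spot signal to noise over triplicate slides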
Chain of Epidermal growth factor receptor (Homo sapiens) (P00533 whole entry, looked up): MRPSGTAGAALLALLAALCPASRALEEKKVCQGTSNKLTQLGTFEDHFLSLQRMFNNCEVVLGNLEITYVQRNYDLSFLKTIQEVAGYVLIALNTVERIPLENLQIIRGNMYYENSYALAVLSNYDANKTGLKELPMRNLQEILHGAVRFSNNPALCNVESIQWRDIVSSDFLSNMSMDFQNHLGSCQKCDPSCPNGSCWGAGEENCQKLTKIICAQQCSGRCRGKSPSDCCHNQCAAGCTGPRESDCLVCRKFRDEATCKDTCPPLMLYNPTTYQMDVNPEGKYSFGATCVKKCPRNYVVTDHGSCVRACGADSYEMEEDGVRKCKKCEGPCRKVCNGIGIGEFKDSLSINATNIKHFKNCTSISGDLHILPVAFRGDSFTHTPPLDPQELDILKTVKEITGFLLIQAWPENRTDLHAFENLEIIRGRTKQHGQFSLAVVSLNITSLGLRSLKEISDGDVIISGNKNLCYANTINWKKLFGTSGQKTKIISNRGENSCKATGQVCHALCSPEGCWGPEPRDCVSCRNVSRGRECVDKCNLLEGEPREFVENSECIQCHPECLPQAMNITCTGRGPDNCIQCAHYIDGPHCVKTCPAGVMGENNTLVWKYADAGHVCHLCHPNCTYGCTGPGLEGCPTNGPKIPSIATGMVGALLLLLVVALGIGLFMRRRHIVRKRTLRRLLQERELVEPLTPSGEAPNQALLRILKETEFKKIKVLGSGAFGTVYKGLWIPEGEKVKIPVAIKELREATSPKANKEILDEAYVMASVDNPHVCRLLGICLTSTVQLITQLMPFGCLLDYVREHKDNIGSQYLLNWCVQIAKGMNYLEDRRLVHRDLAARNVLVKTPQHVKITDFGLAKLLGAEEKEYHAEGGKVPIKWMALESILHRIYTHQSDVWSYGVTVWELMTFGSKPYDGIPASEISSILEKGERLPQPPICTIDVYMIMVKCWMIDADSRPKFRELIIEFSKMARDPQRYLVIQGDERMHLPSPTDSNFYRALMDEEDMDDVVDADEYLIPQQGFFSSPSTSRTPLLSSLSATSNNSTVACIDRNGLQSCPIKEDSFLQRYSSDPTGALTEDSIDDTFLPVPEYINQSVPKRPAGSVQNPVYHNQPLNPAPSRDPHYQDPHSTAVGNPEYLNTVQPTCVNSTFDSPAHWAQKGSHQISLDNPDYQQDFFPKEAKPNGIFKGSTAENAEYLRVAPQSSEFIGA

[8] = biological target: Follistatin-related protein 3 (Homo sapiens) (UniProt O95633); assay: FSTL3 binders on small-molecule microarrays, primary screen, biochemical, small-molecule microarray, 635 nm fluorescence (AID 1105); conditions: FSTL3 binding, higher = more signal;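 further: score merges emission near 667 nm and signal to noise per printed spot across three slides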
Chain of Follistatin-related protein 3 (Homo sapiens) (O95633 whole entry, looked up): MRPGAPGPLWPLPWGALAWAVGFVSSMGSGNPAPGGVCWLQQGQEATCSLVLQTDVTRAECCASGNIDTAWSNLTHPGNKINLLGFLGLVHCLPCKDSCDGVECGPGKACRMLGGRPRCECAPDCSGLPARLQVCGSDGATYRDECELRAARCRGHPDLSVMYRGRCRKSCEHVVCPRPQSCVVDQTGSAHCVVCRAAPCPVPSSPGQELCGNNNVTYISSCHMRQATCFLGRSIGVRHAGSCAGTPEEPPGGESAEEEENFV

[9] = biological target: Dickkopf-related protein 1 (Homo sapiens) (UniProt O94907); assay: DKK1 binders on small-molecule microarrays, primary screen, biochemical, small-molecule microarray, 635 nm fluorescence scan (AID 1106); conditions: DKK1 binding, higher = more signal;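 further: score merges emission near 667 nm with signal to noise over three replicate slides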
Chain of Dickkopf-related protein 1 (Homo sapiens) (O94907 whole entry, looked up): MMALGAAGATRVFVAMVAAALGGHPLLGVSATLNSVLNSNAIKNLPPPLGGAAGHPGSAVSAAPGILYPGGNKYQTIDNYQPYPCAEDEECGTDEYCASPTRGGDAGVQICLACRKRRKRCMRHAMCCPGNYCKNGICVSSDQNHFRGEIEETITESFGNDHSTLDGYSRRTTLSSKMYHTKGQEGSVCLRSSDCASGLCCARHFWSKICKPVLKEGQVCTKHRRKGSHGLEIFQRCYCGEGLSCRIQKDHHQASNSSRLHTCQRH

[10] = tested on: Inhibin beta A chain (activin A); assay: INHBA (activin A) binders on microarrays, primary screen, biochemical, small-molecule microarray, 635 nm fluorescence scan (AID 1107); conditions: small-molecule microarray binding, higher = more signal;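 further: mouse activin A protein probed at 4.33 µg/mL on printed slides; score merges bound-protein fluorescence near 667 nm with spot signal-to-noise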
[11] = tested on: Human papillomavirus type 1a protein E7 (residues 44-93); assay: HPV1a E7 fragment binders on microarrays, primary screen, biochemical, small-molecule microarray, residues 44-93, 635 nm fluorescence (AID 1108); conditions: small-molecule microarray binding, fluorescence 635 nm; higher = more signal;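 further: E7 fragment applied at 1 µg/mL in TBST for 1 h at 4 C; score combines spot fluorescence with its signal to noise ratio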
[12] = modulators of HCV replicon luciferase signal, primary screen, HCV replication inhibitor project, Huh7 cells, luciferase reporter (AID 1109); conditions: 48 h, higher = more signal;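 further: huh7 hepatoma cells harbouring a luciferase neomycin HCV replicon reporter; luciferase luminescence as measure of HCV replicon replication; test concentration not given here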
[13] = biological target: Left-right determination factor 2 (Homo sapiens) (UniProt O00292); assay: LEFTY2 binders on small-molecule microarrays, primary screen, biochemical, small-molecule microarray, 635 nm fluorescence scan (AID 1110); conditions: LEFTY2 binding, higher = more signal
Chain of Left-right determination factor 2 (Homo sapiens) (O00292 whole entry, looked up): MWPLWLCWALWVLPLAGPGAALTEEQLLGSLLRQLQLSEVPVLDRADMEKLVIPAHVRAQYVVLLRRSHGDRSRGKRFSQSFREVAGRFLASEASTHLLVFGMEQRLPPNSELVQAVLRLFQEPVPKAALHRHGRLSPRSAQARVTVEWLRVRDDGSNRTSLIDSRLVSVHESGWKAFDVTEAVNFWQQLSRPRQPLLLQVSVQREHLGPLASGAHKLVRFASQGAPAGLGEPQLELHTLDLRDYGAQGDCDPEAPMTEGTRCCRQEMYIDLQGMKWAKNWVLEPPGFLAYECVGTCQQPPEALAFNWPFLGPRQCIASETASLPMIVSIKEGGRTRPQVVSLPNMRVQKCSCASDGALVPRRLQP

[14] = biological target: Calmodulin-1 (Homo sapiens) (UniProt P0DP23); assay: CALM1 binders on microarrays, EGTA buffer, profiling panel, biochemical, small-molecule microarray, Cy5-labelled CALM1 (AID 1111); conditions: Cy5-CALM1 binding fluorescence, higher = more signal;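 further: labelled calmodulin applied in Tris saline Tween buffer holding calcium plus EGTA and DTT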
[15] = biological target: Calmodulin-1 (Homo sapiens) (UniProt P0DP23); assay: calcium-bound CALM1 binders on microarrays, profiling panel, artefact control for SMM control-protein annotation, biochemical, small-molecule microarray, Cy5-labelled CALM1, plus calcium (AID 1112); conditions: Cy5-CALM1 binding fluorescence, higher = more signal;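 further: score merges spot fluorescence with signal to noise from triplicate slides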
[16] = small-molecule microarray binders of probe aWnt5a, primary screen, biochemical, biotinylated probe, 635/667 nm fluorescence (AID 1113); conditions: higher = more signal;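 further: score merges 667 nm fluorescence intensity with signal-to-noise per printed feature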
[17] = small-molecule microarray binders of probe aShh, primary screen, biochemical, biotinylated probe, 635/667 nm fluorescence (AID 1114); conditions: higher = more signal;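 further: probe is biotin-labelled aShh protein from a stem cell growth factor screen; measures binding of labelled protein to compounds printed on the slide; score merges feature fluorescence at 667 nm with signal-to-noise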
[18] = small-molecule microarray binders of probe aNog, primary screen, biochemical, biotinylated probe, 635/667 nm fluorescence (AID 1115); conditions: higher = more signal;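 further: probe is biotinylated aNog protein used at 0.15 µg/mL for 1 h at 4 C; z-score combines 667 nm fluorescence of each spot with its signal to noise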
[19] = biological target: Torsin-1A-interacting protein 1 (Homo sapiens) (UniProt Q5JTV8); assay: LAP1 binders from COS7 cell lysate, primary screen, small-molecule microarray, 635/667 nm fluorescence (AID 1116); conditions: COS7-hLAP1 lysate binding, 635 nm fluorescence, higher = more signal
Chain of Torsin-1A-interacting protein 1 (Homo sapiens) (Q5JTV8 whole entry, looked up): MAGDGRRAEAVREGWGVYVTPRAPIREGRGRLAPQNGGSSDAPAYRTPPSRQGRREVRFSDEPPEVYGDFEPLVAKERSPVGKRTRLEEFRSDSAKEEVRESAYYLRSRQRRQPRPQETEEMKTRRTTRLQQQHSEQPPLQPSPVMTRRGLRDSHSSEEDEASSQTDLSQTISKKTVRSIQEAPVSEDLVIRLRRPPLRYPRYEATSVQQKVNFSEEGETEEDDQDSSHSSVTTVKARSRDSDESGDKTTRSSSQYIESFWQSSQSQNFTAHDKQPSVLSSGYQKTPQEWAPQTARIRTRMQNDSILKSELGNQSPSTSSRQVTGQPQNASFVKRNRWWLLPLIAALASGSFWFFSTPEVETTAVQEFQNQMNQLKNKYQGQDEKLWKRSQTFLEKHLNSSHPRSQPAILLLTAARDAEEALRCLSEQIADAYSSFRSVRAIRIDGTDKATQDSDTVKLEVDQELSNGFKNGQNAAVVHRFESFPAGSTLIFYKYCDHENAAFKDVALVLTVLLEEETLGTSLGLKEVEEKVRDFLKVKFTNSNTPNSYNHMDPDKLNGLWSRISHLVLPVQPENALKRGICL

[20] = biological target: Alpha-bungarotoxin (Bungarus multicinctus) (UniProt P60615); assay: alpha-bungarotoxin binders on microarray, profiling panel, artefact control for SMM control protein annotation, biochemical, small-molecule microarray, Alexa647 label, 635/667 nm fluorescence (AID 1117); conditions: alpha-BTX-A647 binding fluorescence, higher = more signal
Chain of Alpha-bungarotoxin (Bungarus multicinctus) (P60615 whole entry, looked up): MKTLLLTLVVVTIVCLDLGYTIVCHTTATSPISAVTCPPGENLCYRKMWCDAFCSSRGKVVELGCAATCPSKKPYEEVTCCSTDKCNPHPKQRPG

| Structure (SMILES) | composite z-score [1] | composite z-score [2] | composite z-score [3] | z-score [4] | composite z-score [5] | composite z-score [6] | composite z-score [7] | composite z-score [8] | composite z-score [9] | composite z-score [10] | composite z-score [11] | z-score [12] | composite z-score [13] | composite z-score [14] | composite z-score [15] | composite z-score [16] | composite z-score [17] | composite z-score [18] | composite z-score [19] | composite z-score [20] |
| --- | --- | --- | --- | --- | --- | --- | --- | --- | --- | --- | --- | --- | --- | --- | --- | --- | --- | --- | --- | --- |
| CN(C)CCCNC(=O)[C@@H]1c2ccccc2C(=O)N(C2Cc3ccccc3C2)[C@H]1c1ccc(CO)cc1 | 1.78 | 0.227 | 0.559 | -0.196 (inactive) | -0.514 | 1.27 | -0.741 | -0.12 | -0.273 | 0.923 | 1.1 | -1.9 | -0.625 | -0.0693 | -0.875 | 0.0436 | 0.0766 | 0.467 | 0.814 | 0.438 |
| C=CCC(OC(C)=O)[C@@H]1[C@@H](N(Cc2cccc3ccccc23)C(=O)c2ccc(C)cc2)c2cc(OCCCO)ccc2N1C(=O)c1ccc2ccccc2n1 (stereo not given in full) | 0.206 | -0.16 | 0.322 | -1.47 (inactive) | 0.0635 | 0.104 | 0.386 | 0.29 | 0.145 | 0.863 | -0.139 | -0.614 | -0.0457 | -0.388 | -0.195 | -0.147 | -0.341 | -0.555 | 0.482 | 1.46 |
| CN1C(=O)C2C(C1=O)C1C=C(c3ccc(CO)cc3)C2C(c2cccs2)N1C (stereo not given) | 0.609 | 0.0014 | 0.381 | -0.516 (inactive) | -0.0606 | 0.378 | -0.2 | -0.164 | -0.0556 | 0.779 | 0.104 | 0.706 | -0.112 | 1.47 | 0.312 | -0.1 | -0.0553 | -0.12 | 2.17 | 1.86 |
| CCCCNC(=O)c1ccc(C#C[Si](C)(C)C)c(OC(C)=O)c1 | -0.0653 | -0.31 | -0.509 | -0.176 (inactive) | 0.458 | 0.419 | 0.315 | 0.384 | 0.374 | 0.58 | 0.315 | 0.93 | 0.431 | -0.262 | -0.834 | -0.191 | 0.0952 | -0.185 | 0.37 | 0.25 |
| C=CCN1C(=O)[C@]2(O[C@H](CCn3cc([C@H](O)c4ccccc4)nn3)[C@@H]([Si](C)(C)c3ccc(OC)cc3)[C@@H]2C)c2cc(N3C(=O)c4cccc5cccc3c45)ccc21 | 0.783 | -0.168 | 0.195 | -1.18 (inactive) | 0.57 | -0.549 | -0.795 | 0.187 | -0.857 | -0.302 | 0.87 | -4.4 | -0.744 | 0.313 | -0.58 | -0.156 | -0.0769 | -0.0809 | 0.404 | 1.39 |
| CCCCCCc1nc(-c2ccc(OC)nc2)cc2c1[Si](C(C)C)(C(C)C)OC2 | 0.0342 | -0.251 | -0.037 | -0.589 (inactive) | -0.322 | -0.574 | -0.459 | -0.351 | -0.329 | 0.96 | -0.611 | 1.09 | -0.147 | -0.464 | 0.0559 | -0.0643 | -0.262 | -0.0965 | -0.346 | 0.502 |
| COc1cc2c(cc1O)C(c1ccc(CN3CCCC3)cc1)N(Cc1ccc([N+](=O)[O-])o1)CC2 (stereo not given) | 1.23 | -0.276 | -0.0934 | 0.982 (inactive) | 0.116 | -0.903 | -0.0173 | 0.0429 | -0.299 | -0.289 | -1.17 | -1.05 | 0.313 | 0.383 | 0.958 | -0.167 | -0.193 | 0.0692 | 1.12 | 0.951 |
| C=CCC(OC(C)=O)[C@@H]1[C@@H](N(Cc2cc3ccccc3o2)C(=O)Cc2ccc(OC)cc2)c2cc(OCCCO)ccc2N1C(=O)Cc1ccc2ccccc2c1 (stereo not given in full) | -0.542 | -0.217 | 0.689 | -0.475 (inactive) | -0.448 | -1.52 | -0.227 | -0.471 | -0.62 | 0.806 | -0.687 | -0.739 | -0.487 | -0.197 | 0.191 | -0.0704 | 0.0815 | -0.0642 | 0.475 | 0.615 |
| COC(=O)[C@@]1(Cc2ccc(F)cc2)[C@H]2c3cc(C(=O)N(C)C)n(CCO)c3C[C@H]2CN1C(=O)c1ccccc1 | 1.56 | 0.453 | 0.361 | -0.773 (inactive) | 0.721 | -0.532 | -0.537 | -0.918 | -0.764 | 0.495 | -0.0095 | -0.896 | -0.388 | 0.987 | 0.322 | -0.0271 | 0.494 | 1.33 | 1.47 | -0.148 |
| COc1ccc([Si](C)(C)[C@H]2[C@H](CC(=O)N3Cc4ccccc4C[C@H]3CO)O[C@@]3(C(=O)N(Cc4cccc(N5C(=O)c6cccc7cccc5c67)c4)c4ccccc43)[C@@H]2C)cc1 | 1.63 | -0.37 | -0.151 | -1.87 (inactive) | 1.31 | 0.627 | 0.774 | 1.28 | 0.948 | 1.2 | 1.19 | -4.08 | 0.633 | -0.144 | -0.836 | -0.0316 | -0.0778 | 1.11 | 0.302 | 2.33 |
| COCCOC(=O)N1C(=O)[C@@]2(c3cc(C#CC4=CCCCC4)ccc31)[C@H](c1ccccc1OCCO)N1[C@H](c3ccccc3)[C@H](c3ccccc3)OC(=O)[C@H]1[C@@H]2C(N)=O | 1.35 | -0.0668 | -0.144 | -3.87 (inactive) | 1.29 | 1.31 | 0.766 | 1.2 | 0.912 | 0.557 | 1.32 | -3.44 | 0.62 | 0.367 | -0.416 | -0.0758 | -0.167 | -0.512 | 0.383 | 0.161 |
| [N-]=[N+]=NCc1ccccc1[C@@H]1OC(c2ccc(OCCCO)cc2)=N[C@]1(Cc1ccccc1)C(=O)NCc1ccccc1 | 0.869 | -0.0406 | 0.996 | -1.29 (inactive) | 0.769 | 0.113 | 0.131 | 0.529 | -0.154 | 0.656 | 1.28 | -2.34 | 0.0086 | 1.87 | 0.237 | 0.0495 | 0.0181 | -0.489 | 1.12 | 0.688 |
